A short description of test [1]: optical density shifts of acrAB sulA E. coli – strain DRC41, OD650, 48 h, E. coli filamentation inducer project, primary screen (AID 1152).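 Also: E. coli MC1000 strain DRC41 lacking acrAB efflux pump and sulA.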 The settings on record: higher = more signal, called active from +8 up or from −8 down.
Test [2] is described as follows: probe aLefty1 binding on compound microarray – biochemical, small-molecule microarray, 635/667 nm fluorescence, primary screen (AID 1153).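 Also: score merges spot fluorescence with signal-to-noise ratio from the scanned slide images.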 The settings on record: higher = more signal.
A short description of test [3]: plasmodial surface anion channel blockers, osmotic lysis – cell-based, P. falciparum Indochina, OD700, 1 h, primary screen (AID 1154). Conditions: P. falciparum Indochina infected RBC osmotic lysis, higher = more signal, called active from +8 up or from −8 down.
The nature of test [4]: plasmodial surface anion channel blockers, osmotic lysis – cell-based, P. falciparum Indochina, OD700, 2 h, primary screen (AID 1155).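 Also: lysis reports solute entry through the parasite surface anion channel PSAC.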 The settings on record: P. falciparum Indochina infected erythrocytes, higher = more signal, called active from +8 up or from −8 down.
Test [5] can be described thus: changes in parasitized red cell lysis, either direction – P. falciparum Indochina, OD700, 3 h, PSAC antagonist project, primary screen (AID 1156). The settings on record: P. falciparum-infected erythrocytes, osmotic lysis, higher = more signal, called active from +8 up or from −8 down.
The nature of test [6]: plasmodial surface anion channel blockers, osmotic lysis – cell-based, P. falciparum Indochina, OD700, 18 h, primary screen (AID 1157). The settings on record: P. falciparum Indochina infected erythrocytes, osmotic lysis OD700, 18 h; higher = more signal, called active from +8 up or from −8 down.
A short description of test [7]: S6 kinase pathway phospho-S6 level changes – cell-based, A549, cytoblot, luminescence, serum-stimulated, primary screen (AID 1158).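 Also: serum-stimulated A549 lung adenocarcinoma cells; signal is phosphorylated S6 detected by cytoblot immunostaining with HRP secondary.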 The settings on record: 5 h, higher = more signal.
Test [8] has as its target NADPH oxidase 2 (Homo sapiens) (UniProt P04839). Description: compounds shifting NOX2 Amplex Red fluorescence – cell-based, HEK293-NOX2, PMA-stimulated, NOX inhibitor project, primary screen (AID 1159). Also: test concentration not given here. The settings on record: 45 min, higher = more signal, called active from +8 up or from −8 down.
Test [9] addresses NADPH oxidase 4 (Homo sapiens) (UniProt Q9NPH5). The experiment in a line: compounds shifting NOX4 Amplex Red fluorescence – cell-based, HEK293-NOX4, tetracycline-induced, NOX inhibitor project, primary screen (AID 1160). The settings on record: HEK293-NOX4, Amplex Red H2O2 fluorescence, 45 min; higher = more signal, called active from +8 up or from −8 down.
In test [10] the target is NADPH oxidase 5 (Homo sapiens) (UniProt Q96PH1). Description: compounds shifting NOX5 Amplex Red fluorescence – cell-based, HEK293-NOX5, NOX inhibitor project, primary screen (AID 1161). The settings on record: HEK293-NOX5, ionomycin, 45 min, higher = more signal.
The nature of test [11]: compound effects on lung adenocarcinoma cell viability – A549, calcein-AM fluorescence, 48 h, basal, profiling panel (AID 1162). Also: test concentration not given here. Conditions: higher = more signal.
The nature of test [12]: compound effects on differentiated 3T3-L1 adipocyte viability – cell-based, 3T3-L1 adipocytes, calcein-AM fluorescence, 48 h, basal, profiling panel (AID 1163). Also: test concentration not given here. The settings on record: 3T3-L1 adipocytes viability, higher = more signal.
Test [13] is described as follows: compound effects on hepatocellular carcinoma cell viability – HepG2, calcein-AM fluorescence, 48 h, basal, profiling panel (AID 1164). Also: test concentration not given here. The settings on record: higher = more signal.
Test [14] can be described thus: compound effects on multiple myeloma cell viability – MM1S, calcein-AM fluorescence, 48 h, basal, profiling panel (AID 1165). Also: test concentration not given here. Conditions: higher = more signal.
Test [15] can be described thus: calcein-AM signal in unstimulated myeloma cells – cell-based, calcein-AM fluorescence, 48 h, PK04 Diversity Set, profiling panel (AID 1166).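 Also: cells grown under basal conditions without added stimulus; test concentration not given here.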 The settings on record: RPMI8226 myeloma viability, higher = more signal.
Test [16] can be described thus: JC-1 mitochondrial signal, unstimulated HepG2 cells – cell-based, JC-1 fluorescence, 24 h, 100 nL compound, profiling panel (AID 1167). Also: test concentration not given here. The settings on record: HepG2 mitochondrial potential, higher = more signal.
The nature of test [17]: JC-1 mitochondrial signal, unstimulated adipocytes – cell-based, JC-1 fluorescence, 3T3-L1 adipocytes, 24 h, 100 nL compound, profiling panel (AID 1168). Also: test concentration not given here. Conditions: JC-1 mitochondrial fluorescence, higher = more signal, called active from +8 up or from −8 down.
Test [18] is described as follows: JC-1 mitochondrial signal, unstimulated myeloma cells – cell-based, JC-1 fluorescence, RPMI8226, 24 h, 100 nL compound, profiling panel (AID 1169). Also: test concentration not given here. The settings on record: JC-1 mitochondrial potential fluorescence, higher = more signal.
Test [19] is described as follows: JC-1 mitochondrial signal, unstimulated MM1S myeloma – cell-based, JC-1 fluorescence, 24 h, 100 nL compound, profiling panel (AID 1170). Also: test concentration not given here. The settings on record: MM1S mitochondrial potential, higher = more signal.
The nature of test [20]: resazurin metabolic signal in A549 cells – cell-based, resazurin fluorescence, 24 h, PK04 Diversity Set, profiling panel (AID 1171). Also: test concentration not given here. Conditions: A549 viability, higher = more signal, called active from +8 up or from −8 down. In general terms: Alamar Blue is a resazurin reagent that responds to reducing activity.

Activity calls are given as the source filed them.

Chain of NADPH oxidase 5 (Homo sapiens) (Q96PH1 whole entry, looked up): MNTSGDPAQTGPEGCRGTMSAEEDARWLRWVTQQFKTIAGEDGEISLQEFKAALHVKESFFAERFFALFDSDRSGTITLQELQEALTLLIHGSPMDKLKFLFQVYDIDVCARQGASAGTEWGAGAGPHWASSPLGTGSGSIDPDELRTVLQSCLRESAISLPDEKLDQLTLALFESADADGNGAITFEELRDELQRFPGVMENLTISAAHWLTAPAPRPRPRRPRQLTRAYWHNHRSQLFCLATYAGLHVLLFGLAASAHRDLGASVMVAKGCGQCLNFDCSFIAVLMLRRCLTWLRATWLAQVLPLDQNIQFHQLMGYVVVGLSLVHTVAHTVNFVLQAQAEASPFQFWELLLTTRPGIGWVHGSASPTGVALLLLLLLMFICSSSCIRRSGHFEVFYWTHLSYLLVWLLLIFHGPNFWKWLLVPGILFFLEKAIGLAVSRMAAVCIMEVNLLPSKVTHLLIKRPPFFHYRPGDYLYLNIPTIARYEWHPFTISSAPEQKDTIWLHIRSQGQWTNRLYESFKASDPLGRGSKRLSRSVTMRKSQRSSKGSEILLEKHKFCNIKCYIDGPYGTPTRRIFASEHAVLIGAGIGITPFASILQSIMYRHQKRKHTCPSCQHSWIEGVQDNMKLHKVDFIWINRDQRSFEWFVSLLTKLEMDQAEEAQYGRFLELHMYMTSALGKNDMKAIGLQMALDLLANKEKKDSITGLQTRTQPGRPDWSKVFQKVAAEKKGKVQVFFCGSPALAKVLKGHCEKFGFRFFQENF
Chain of NADPH oxidase 2 (Homo sapiens) (P04839 whole entry, looked up): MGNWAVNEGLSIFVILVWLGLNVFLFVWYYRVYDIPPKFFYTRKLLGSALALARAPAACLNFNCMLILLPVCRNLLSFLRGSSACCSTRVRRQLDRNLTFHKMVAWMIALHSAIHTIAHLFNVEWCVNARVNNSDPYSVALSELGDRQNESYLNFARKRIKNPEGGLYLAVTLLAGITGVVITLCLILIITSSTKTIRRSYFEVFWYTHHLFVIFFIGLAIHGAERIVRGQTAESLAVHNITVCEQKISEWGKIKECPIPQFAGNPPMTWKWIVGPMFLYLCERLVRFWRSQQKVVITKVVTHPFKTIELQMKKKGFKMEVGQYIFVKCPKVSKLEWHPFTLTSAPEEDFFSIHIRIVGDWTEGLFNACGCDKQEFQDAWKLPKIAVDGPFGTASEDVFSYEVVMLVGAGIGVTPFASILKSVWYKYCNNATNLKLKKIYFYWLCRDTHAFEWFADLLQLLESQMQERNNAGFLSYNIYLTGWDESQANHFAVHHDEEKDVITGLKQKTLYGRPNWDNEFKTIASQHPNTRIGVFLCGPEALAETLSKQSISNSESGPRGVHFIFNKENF
Chain of NADPH oxidase 4 (Homo sapiens) (Q9NPH5 whole entry, looked up): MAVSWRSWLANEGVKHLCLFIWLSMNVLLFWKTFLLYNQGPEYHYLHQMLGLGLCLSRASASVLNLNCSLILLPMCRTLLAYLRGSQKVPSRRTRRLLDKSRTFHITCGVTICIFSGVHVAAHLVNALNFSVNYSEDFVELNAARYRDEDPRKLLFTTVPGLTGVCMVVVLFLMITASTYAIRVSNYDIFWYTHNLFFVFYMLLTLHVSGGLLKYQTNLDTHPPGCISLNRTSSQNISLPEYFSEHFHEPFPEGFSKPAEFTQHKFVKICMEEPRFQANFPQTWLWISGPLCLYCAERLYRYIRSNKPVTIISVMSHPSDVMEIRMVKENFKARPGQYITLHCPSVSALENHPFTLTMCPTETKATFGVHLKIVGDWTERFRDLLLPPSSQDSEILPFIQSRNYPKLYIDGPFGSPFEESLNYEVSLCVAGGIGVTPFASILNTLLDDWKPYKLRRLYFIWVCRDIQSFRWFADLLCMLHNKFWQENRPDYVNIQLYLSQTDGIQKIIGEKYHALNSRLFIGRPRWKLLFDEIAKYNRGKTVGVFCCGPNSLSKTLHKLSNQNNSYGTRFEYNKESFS

Take `O=c1n(Cc2cc3c(cc2Cl)OCO3)c(=O)n2n1CC[C@@H]1C(=NOCc3ccccc3)[C@H]3O[C@H]3[C@@H](O)[C@@H]12`: the z-score is 0.112 (inactive) in test [1]; 0.99 (inactive) in [3]; -1.13 (inactive) in test [4]; 0.434 (inactive) in test [5]; -2.49 (inactive) in [6]; 1.63 in test [7]. Besides, the z-score is -0.641 (inactive) in [8]; 0.153 (inactive) in [9]; 0.615 in test [10]; 0.7 in [11]; -0.362 in test [12]; 0.941 in test [13]. In addition, the z-score is -0.64 in [14]; 0.341 in [15]; 1.1 in test [16]; 0.218 (inactive) in [17]; 0.185 in test [18]; 0.178 in test [19]. Besides, the z-score in test [20] is -1.11 (inactive). For the same compound, the composite z-score in test [2] is -0.055.

As for `CC(=O)Nc1ccc([C@@H]2N[C@H](C(=O)O)CC[C@H]2C)cc1`, the z-score in test [1] was 0.961 (inactive); in test [3], -0.188 (inactive); in test [4], 0.182 (inactive); in test [5] it was -0.23 (inactive); in test [6] it was -0.267 (inactive); in test [7] it was 0.699. The z-score in [8] is -0.121 (inactive); in [9] it was 0.195 (inactive); in [10] it was 0.13; in test [11] it was 0.858; in [12], 0.122; in [13], -0.0918. Also, the z-score in test [14] was 0.402; in test [15], -0.371; in [16] it was 1.14; in [17] it was 0.456 (inactive); in test [18] it was -0.355; in [19], -0.0501. Further, in test [20], the z-score was -0.542 (inactive). Also, in [2], the composite z-score was -0.017.

Turning to `COC(=O)CC=C[C@@H](C)[C@@H](C=NO[C@@H](C)c1cn([C@H](CO)Cc2ccccc2)nn1)NS(=O)(=O)c1ccc(C)cc1`, the z-score in test [1] is 0.264 (inactive); in test [3] it was 0.507 (inactive); in [4], -1.66 (inactive); in [5], -0.598 (inactive); in test [6], -1.93 (inactive); in test [7] it was 1.85. Besides, the z-score is -0.575 (inactive) in [8]; 0.328 (inactive) in [9]; 0.17 in [10]; 0.788 in test [11]; 0.521 in test [12]; 1.35 in [13]. Moreover, the z-score in test [14] is 0.56; in test [15], 0.593; in test [16], -1.24; in test [17], 0.153 (inactive); in test [18] it was -0.249; in test [19] it was -0.648. Moreover, the z-score in test [20] is -0.685 (inactive). In test [2], this compound showed a composite z-score of 0.196.

On to `COC(=O)CC=C[C@@H](C)[C@@H](C=NO[C@H](C)c1cn([C@@H]2COC[C@H]2O)nn1)NS(=O)(=O)c1ccc(C)cc1`, for which the z-score in test [1] is 0.876 (inactive); in test [3] it was 1.43 (inactive); in [4], 0.269 (inactive); in test [5] it was 0.785 (inactive); in test [6], 0.465 (inactive); in test [7], 0.459. Further, the z-score is -0.283 (inactive) in test [8]; 0.891 (inactive) in test [9]; 0.309 in [10]; 0.802 in [11]; -0.628 in test [12]; 1.16 in [13]. The z-score in test [14] was 0.111; in test [15], 0.188; in test [16], -0.156; in test [17], 0.766 (inactive); in [18], 0.556; in [19], -1.25. In [20], the z-score is -1.14 (inactive). Besides, the composite z-score in test [2] was -0.274.

As for `CO[C@@H]1COC(=O)CC=C[C@@H](C)[C@@H]2C=C[C@H](O)[C@@H](COC(=O)CC=C[C@H]1C)O2`, the z-score in test [1] is 0.988 (inactive); in [3], 0.872 (inactive); in [4], -0.28 (inactive); in [5], 0.178 (inactive); in test [6], -0.213 (inactive); in test [7], 1.2. For the same compound, the z-score in test [8] was 0.262 (inactive); in test [9] it was 1.18 (inactive); in test [10] it was 0.589; in test [11] it was 1.26; in test [12], 0.392; in test [13], 0.764. For the same compound, the z-score in test [14] was 0.425; in test [15] it was 0.448; in test [16], 0.598; in test [17] it was 0.967 (inactive); in test [18], -0.31; in test [19], 0.658. Further, the z-score in test [20] was 0.0324 (inactive). This compound also came in with a composite z-score in test [2] of -0.0984.

As for `COC(=O)[C@H](C)NC(=O)CCC1CC(OC(=O)NCc2ccc3c(c2)OCO3)CC2(CCCC(COC(=O)NCc3cccc(C(F)(F)F)c3)O2)O1` (stereo not given in full), the z-score in [1] was -0.39 (inactive); in test [3] it was 0.598 (inactive); in test [4], -0.529 (inactive); in test [5] it was 0.262 (inactive); in test [6], -0.239 (inactive); in [7], 0.0036. Also, the z-score in test [8] is 1.5 (inactive); in test [9] it was 0.971 (inactive); in [10], 1.15; in test [11] it was -0.828; in test [12], -0.0811; in test [13] it was -1.55. Besides, the z-score in [14] was -2.05; in test [15], 0.442; in [16] it was -1.44; in test [17], -0.123 (inactive); in [18], 0.619; in [19], -0.213. Further, in [20], the z-score was 0.0249 (inactive). In addition, the composite z-score in test [2] is -0.045.

On to `COc1ccc(O[C@H]2C=C[C@@H](c3ccccc3)O[C@@H]2CON=C(C)CCN2CCc3nc(-c4ccccc4)c(-c4ccccc4)cc3C2)cc1`, for which the z-score in test [1] was -1.59 (inactive); in test [3], 2.48 (inactive); in test [4], 1.25 (inactive); in test [5], 0.855 (inactive); in test [6], 0.71 (inactive); in [7], -0.0313. The z-score is 0.168 (inactive) in test [8]; 0.00405 (inactive) in [9]; -0.434 in test [10]; 0.437 in [11]; 0.133 in [12]; 0.59 in [13]. Also, the z-score in test [14] is -1.65; in test [15], -0.439; in [16], 4.95; in test [17], -1.39 (inactive); in [18] it was 0.965; in test [19], -0.214. For the same compound, in [20], the z-score is 0.621 (inactive). In addition, in [2], the composite z-score was -0.101.

In the case of `CCOC(=O)NN=C1C[C@@H](O)[C@@H](O)[C@@H]2[C@@H]3C(=O)N(c4cccc(Oc5ccccc5)c4)C(=O)[C@@H]3CC[C@@H]12`, the z-score in [1] is -0.852 (inactive); in [3] it was 0.999 (inactive); in test [4], 0.753 (inactive); in test [5], 0.471 (inactive); in test [6], 0.233 (inactive); in test [7], -0.142. Further, the z-score in [8] is 0.361 (inactive); in test [9], -0.0548 (inactive); in test [10] it was -2.88; in test [11] it was -0.382; in test [12], 0.279; in test [13] it was -1.56. For the same compound, the z-score is -0.454 in test [14]; -0.423 in [15]; -0.0933 in [16]; -0.451 (inactive) in test [17]; -0.0715 in test [18]; 0.524 in test [19]. Further, in test [20], the z-score is -0.0206 (inactive). The compound also yielded a composite z-score in test [2] of -0.0984.

The values are drawn from PubChem BioAssay.
